Laboratory results from PubChem BioAssay (EPA / NIEHS).
Where “and” joins values, the source holds several entries; their conditions need not be identical. Identical values can stand only once. Calls of active or inactive are those of the source. Rule for the calls: active = hit-call score of the fitted dose curve at least 0.9, where 1 is the maximum; inactive = score below 0.9.

Assay: APR_HepG2_MitoMass_1hr: Apredica 1-hour HepG2 Assay for Mitochondrial Mass (AID 2282674)
Conditions: high-content imaging, actives raise or lower the signal
Description: APR_HepG2_1hr is a cell-based, multiplexed-readout assay that uses HepG2, a human liver cell line, with measurements taken at 1 hour after chemical dosing in a 384-well plate.APR_HepG2_MitoMass_1hr is one of 10 assay component(s) measured or calculated from the APR_HepG2_1hr assay. It is designed to make measurements of cell phenotype, a form of morphology reporter, as detected with fluorescence intensity signals by HCS Fluorescent Imaging technology.Data from the assay component APR_HepG2_MitoMass_1hr was analyzed into 1 assay endpoint. This assay endpoint, APR_HepG2_MitoMass_1hr, was analyzed with bidirectional fitting relative to DMSO as the negative control and baseline of activity. Using a type of morphology reporter, gain or loss-of-signal activity can be used to understand changes in the signaling. Furthermore, this assay endpoint can be referred to as a primary readout, because this assay has produced multiple assay endpoints where this one serves a signaling function. To generalize the intended target to other relatable targets, this assay endpoint is annotated to the cell morphology intended target family, where the subfamily is organelle conformation.
Cells were treated with dimethyl sulfoxide (DMSO) as a solvent control at a final concentration of 0.5% v/v or with compounds in DMSO with a resulting final DMSO concentration of 0.5% v/v. Compound treatment was done at concentrations of 0.39, 0.78, 1.56, 3.12, 6.24, 12.5, 25, 50, 100, and 200 uM in duplicate on each plate. Cells were treated with compounds for 1, 24, or 72 hr. Carbonyl […] m-chloro-phenylhydrazone (CCCP) and taxol were used as positive controls for mitochondrial function and cytoskeletal stability, respectively; DMSO served as the negative control for this experiment. Cells were fixed by the direct addition of 50 uL formaldehyde in Hank's Balanced Salt Solution (HBSS) to a final concentration of 3.7%. After incubation in the fixation medium for 30 min at room temperature (293-298 K), cells were rinsed twice with HBSS and treated with cell permeabilization buffer (16 uL of 0.5% Triton X-100) for 10 min at room temperature (293-298 K) before labeling. For mitochondrial membrane potential and mitochondrial measurements, pre-fixed cells were incubated with 50 uL of MitoTracker Red CMXRos (Invitrogen) at a concentration of 250 nM for 30 min before fixation. In the remaining cases, post-fixed cells were labeled by incubation with a multiplexed mixture of primary antibodies in HBSS for 60 min at room temperature (293-298 K) to detect immunoreactivity of c-Jun (1:500), phospho-histone H3 (1:100), phospho-histone H2A.x (1:200), p53 (1:400), alpha-tubulin (1:200) and Hoechst 33342 (2 ug/mL). Cells were labeled for multiplexed imaging on two separate plates: a) Hoechst 33342, MitoTracker Red, phospho-histone H3, and alpha-tubulin, and b) Hoechst 33342, phospho-histone H2A.x, and c-Jun. A final rinse with HBSS (50 uL) was performed before analysis. The primary and secondary antibodies for the proteins were phospho-histone H3 (rabbit anti-phospho-histone H3 and FITC-donkey anti-rabbit IgG), phospho-histone H2A.x (mouse anti-phospho-histone H2A.x and FITC-donkey anti-mouse IgG), c-Jun (rabbit anti-phospho-c-Jun and Cy3-donkey anti-rabbit IgG), p53 (sheep anti-p53 and Cy5-donkey anti-sheep IgG), alpha-tubulin (mouse anti-alpha-tubulin and Cy5-donkey anti-mouse IgG). These antibodies are available as the CellCiphr HepG2 assay kit (Millipore).Digital images of each well were captured using a Cellomics ArrayScan VTI (Thermo Scientific Cellomics) (0.8 NA objective, 0.63x optical coupler, and XF-93 filter set) at 20x magnification. The images were acquired using the autofocus feature of the ArrayScan instrument, which entails the following steps. First, the camera focuses on channel 1 (Hoechst 33342), where nuclei are identified. Second, a Z offset of 1 um is used for capturing mitochondria (MitoTracker Red). Third, a Z offset of -2 um is used for capturing the cytoskeleton (tubulin). […]
With `COc1nc(C)nc(NC(=O)NS(=O)(=O)c2ccccc2CCC(F)(F)F)n1` the outcome was “inactive”. With `COP(N)(=O)SC` (stereo not given) the outcome was “inactive”. With `CCOP(=S)(OCC)SCn1c(=O)oc2cc(Cl)ccc21` the outcome was “inactive”. In the case of `C=CCC1=C(C)C(OC(=O)C2C(C=C(C)C)C2(C)C)CC1=O` (stereo not given), the outcome was “inactive”. For `CCOc1cc(Oc2ccc(C(F)(F)F)cc2Cl)ccc1[N+](=O)[O-]`, the outcome was “inactive”. With `CCOC(=O)CC(SP(=S)(OC)OC)C(=O)OCC` (stereo not given) the outcome was “inactive”. For `N#Cc1cc(Br)c(O)c(Br)c1`, the outcome was “inactive”. For `N#CC(CCc1ccc(Cl)cc1)(Cn1cncn1)c1ccccc1` (stereo not given), the outcome was “inactive”. For `CCNc1nc(Cl)nc(NCC)n1`, the outcome was “inactive”. For `COc1nc(NC(C)C)nc(NC(C)C)n1`, the outcome was “inactive”. With `O=C(O)COc1nc(Cl)c(Cl)cc1Cl` the outcome was “inactive”. With `CS/C(C)=N/OC(=O)N(C)SN(C)C(=O)O/N=C(\C)SC` the outcome was “inactive”. With `C=CC1(C)OC(=O)N(c2cc(Cl)cc(Cl)c2)C1=O` (stereo not given) the outcome was “inactive”. In the case of `CC(C)C1(C)N=C(c2nc3ccccc3cc2C(=O)O)NC1=O` (stereo not given), the outcome was “inactive”. In the case of `CC(C)Oc1cc(-n2nc(C(C)(C)C)oc2=O)c(Cl)cc1Cl`, the outcome was “inactive”. In the case of `O=C(O)c1nc(Cl)ccc1Cl`, the outcome was “inactive”. For `CCCCNC(=O)n1c(NC(=O)OC)nc2ccccc21`, the outcome was “inactive”. For `COc1ccc(C(c2ccc(OC)cc2)C(Cl)(Cl)Cl)cc1`, the outcome was “inactive”. For `COC(=O)N(OC)c1ccccc1COc1ccn(-c2ccc(Cl)cc2)n1`, the outcome was “inactive”. With `CCCN(CCC)c1c([N+](=O)[O-])cc(S(N)(=O)=O)cc1[N+](=O)[O-]` the outcome was “inactive”. For `COC(=O)c1ccccc1C(=O)OC`, the outcome was “inactive”. In the case of `COP(=S)(OC)Oc1nc(Cl)c(Cl)cc1Cl`, the outcome was “inactive”. For `Cc1c(F)c(F)c(COC(=O)C2C(/C=C(\Cl)C(F)(F)F)C2(C)C)c(F)c1F` (stereo not given), the outcome was “inactive”. With `CNC(=O)ON=CC(C)(C)SC` the outcome was “inactive”. In the case of `CCCC1COC(Cn2cncn2)(c2ccc(Cl)cc2Cl)O1` (stereo not given), the outcome was “inactive”. In the case of `CC1COC(Cn2cncn2)(c2ccc(Oc3ccc(Cl)cc3)cc2Cl)O1` (stereo not given), the outcome was “inactive”. In the case of `OC(c1ccc(Cl)cc1)(c1cncnc1)c1ccccc1Cl` (stereo not given), the outcome was “inactive”. With `CC(Oc1ccc(Cl)cc1Cl)C(=O)O` (stereo not given) the outcome was “inactive”. For `Oc1ccccc1-c1ccccc1`, the outcome was “inactive”. In the case of `C#CCOS(=O)OC1CCCCC1Oc1ccc(C(C)(C)C)cc1` (stereo not given), the outcome was “inactive”. For `CON(C)C(=O)Nc1ccc(Cl)c(Cl)c1`, the outcome was “inactive”. With `CN(C)C(=S)SSC(=S)N(C)C` the outcome was “inactive”. In the case of `COC(=O)C=C(C)OP(=O)(OC)OC`, the outcome was “inactive”. For `CCCCOC(=O)c1ccccc1C(=O)OCCCC`, the outcome was “inactive”. With `CCON=C(CC)C1=C(O)CC(c2c(C)cc(C)cc2C)CC1=O` (stereo not given) the outcome was “inactive”. With `COC(=O)C(C)Oc1ccc(Oc2ccc(Cl)cc2Cl)cc1` (stereo not given) the outcome was “inactive”. In the case of `Cc1cc(Cl)ccc1OCC(=O)O`, the outcome was “inactive”. With `COc1nc(C)nc(NC(=O)NS(=O)(=O)c2ccccc2Cl)n1` the outcome was “inactive”. For `CCCCNC(=O)OCC#CI`, the AC50 was 47.8 µM (active) and 60.6 µM (active). With `C=CCC1=C(C)[C@@H](OC(=O)[C@@H]2[C@@H](C=C(C)C)C2(C)C)CC1=O` the outcome was “inactive”.
